According to PubChem BioAssay AID720554 (ICCB-Longwood Screening Facility, Harvard Medical School, 2013):
Screen size: about 12,000 compounds; about 45 (0.4%) were called active. No stated cut-off is given here; in the data, active means inhibition mostly above about 83% (no sharp cut-off); inactive means mostly below about 52%. For the sample, actives were picked, then their nearest neighbours and some compounds at random.

Key:
[1] = BmaI1 acyl-homoserine lactone synthase inhibition – biochemical, fluorescence intensity, with counterscreen (AID 720554); details: BmaI1 enzyme assay, measured here: counterscreen fluorescence % control, concentration not given here
[2] = tested on: acyl-homoserine lactone synthase BmaI1 (Burkholderia mallei ATCC 23344); assay: as above; details: BmaI1 enzyme assay, stronger effect = higher value, concentration not given here

## COC(=O)c1c(C)oc(C)c(C(=O)OC)c1=O
[1]
  inhibition: 2.5%
[2]
  inhibition: 1.5% (inactive)

## N#Cc1ccc(CSc2nncn2-c2ccccc2)cc1
[1]
  inhibition: -2%
[2]
  inhibition: -5.5% (inactive)

## c1ccc(NNC2=NCCCCC2)nc1
[1]
  inhibition: 4.5%
[2]
  inhibition: 85% (active)

## CN1CCN(C(c2ccccn2)c2c(-c3ccccc3)n(O)c3ccccc23)CC1 (stereo not drawn)
[1]
  inhibition: 17%
[2]
  inhibition: 105% (active)

## CCOc1ccc(/C=N/N2C(=O)NC(C)(CC)C2=O)c(O)c1 (stereo not drawn)
[1]
  inhibition: -4.5%
[2]
  inhibition: 0.5% (inactive)

## CN1/C(=C2\C=NN(C)P2(=O)Nc2ccccc2)C(C)(C)c2ccccc21 (stereo not drawn)
[1]
  inhibition: 5%
[2]
  inhibition: 14.5% (inactive)

## Cc1cc(C(=O)CSc2ccccn2)c(C)n1Cc1cccs1
[1]
  inhibition: 12%
[2]
  inhibition: 16% (inactive)

## CS(=O)(=O)CCC1NC(=O)NC1=O (stereo not drawn)
[1]
  inhibition: 2.5%
[2]
  inhibition: 10.5% (inactive)

## CC(Sc1nnc(-c2ccccc2)o1)C(=O)N(C)c1ccccc1 (stereo not drawn)
[1]
  inhibition: 9%
[2]
  inhibition: 7% (inactive)

## Nc1nc(N)c2nc(-c3ccccc3)c(N)nc2n1
[1]
  inhibition: 21%
[2]
  inhibition: 5% (inactive)

## CCn1c(=O)c(=O)[nH]c2cc(C(=O)Nc3ccccc3N3CCOCC3)ccc21
[1]
  inhibition: 19.5%
[2]
  inhibition: 16.5% (inactive)

## Cc1ccccc1N1C(=O)Cc2ccccc2C1=O
[1]
  inhibition: 2%
[2]
  inhibition: 16.5% (inactive)

## Cc1noc(C)c1COc1ccc(C(=O)OCC(N)=O)cc1
[1]
  inhibition: 3%
[2]
  inhibition: 14% (inactive)

## COc1ccc(Cc2nnc3n2N=C(c2ccc(CNC(C)=O)o2)CS3)cc1
[1]
  inhibition: 6%
[2]
  inhibition: 15.5% (inactive)

## O=C(CCSc1ccc(Cl)cc1)Nc1ccccc1
[1]
  inhibition: 17.5%
[2]
  inhibition: 15% (inactive)

## Cc1csc(Cc2nc3ccccc3n2C)n1
[1]
  inhibition: 8%
[2]
  inhibition: 16% (inactive)

## N#Cc1c(N)sn(-c2ccccc2)c1=S
[1]
  inhibition: 11.5%
[2]
  inhibition: 102% (active)

## CCC(=O)Nc1ccc(C(=O)CN2C(=O)NC3(CCCc4ccccc43)C2=O)cc1 (stereo not drawn)
[1]
  inhibition: 16%
[2]
  inhibition: 14.5% (inactive)

## Sc1ccc2c(c1)OCCCO2
[1]
  inhibition: 3.5%
[2]
  inhibition: 38% (inactive)

## Cn1c(-c2ccco2)n[nH]c1=S
[1]
  inhibition: 80%
[2]
  inhibition: 96.5% (inactive)

## Cc1ccccc1CSCc1nc(N)nc(Nc2ccccc2C)n1
[1]
  inhibition: 4%
[2]
  inhibition: 7% (inactive)

## O=C(CCc1nc2ccccc2o1)Nc1cccc(-n2cnnn2)c1
[1]
  inhibition: 6.5%
[2]
  inhibition: 16.5% (inactive)

## CCCCN1C(=O)CC(C(=O)O)C1c1ccc(OC)cc1 (stereo not drawn)
[1]
  inhibition: 3%
[2]
  inhibition: -3.5% (inactive)

## O=C(c1cc(-c2ccccc2)nn1-c1ccccc1)N(C1CC1)C1CCS(=O)(=O)C1 (stereo not drawn)
[1]
  inhibition: 2%
[2]
  inhibition: 7% (inactive)

## Cc1ccc(S(=O)(=O)NCC(=O)OC2CCOC2=O)cc1 (stereo not drawn)
[1]
  inhibition: 4%
[2]
  inhibition: -3% (inactive)

## CC(OC(=O)c1ccc(NS(=O)(=O)c2cccs2)cc1)c1nc2scc(-c3cccs3)c2c(=O)[nH]1 (stereo not drawn)
[1]
  inhibition: 8.5%
[2]
  inhibition: 15.5% (inactive)

## COc1ccc2c(Cl)c(-c3nnc4n3CCC4)sc2c1
[1]
  inhibition: -3.5%
[2]
  inhibition: 6.5% (inactive)

## CC(=O)NCc1ccc(-c2csc(N)n2)o1
[1]
  inhibition: 17.5%
[2]
  inhibition: 92.5% (active)

## O=C1c2ccccc2S(=O)(=O)N1Cc1cc(=O)[nH]c(=O)[nH]1
[1]
  inhibition: -2.5%
[2]
  inhibition: -1% (inactive)

## O=C1c2ccccc2C(=O)N1/N=C/c1ccc(-c2ccccc2Br)o1
[1]
  inhibition: 2.5%
[2]
  inhibition: 4.5% (inactive)

## Cc1sc2c(c1C)C1=NS(=O)(=O)CCN1C=N2
[1]
  inhibition: 10%
[2]
  inhibition: 88.5% (active)

## CC(C)NC(=S)NNc1ncc(C(F)(F)F)cc1Cl
[1]
  inhibition: 8%
[2]
  inhibition: 89% (active)

## N#CCC(=O)Nc1ccc(C(=O)NCc2ccccc2)cc1
[1]
  inhibition: 21.5%
[2]
  inhibition: 29.5% (inactive)

## N/C(Cc1nc2ccccc2[nH]1)=N\O
[1]
  inhibition: 2%
[2]
  inhibition: 24% (inactive)

## Cc1sc2ncnc(N)c2c1C
[1]
  inhibition: 9.5%
[2]
  inhibition: 89.5% (active)

## CN1/C(=C\C=Nc2ccccc2N)C(C)(C)c2ccccc21
[1]
  inhibition: -25%
[2]
  inhibition: -9% (inactive)

## Cc1c(CN2CC=C(c3ccccc3)CC2)c(=O)n(-c2ccccc2)n1C
[1]
  inhibition: -2.5%
[2]
  inhibition: 9% (inactive)

## O=S(=O)(c1ccc2oc(=S)n(CN3CCOCC3)c2c1)N1CCOCC1
[1]
  inhibition: 4%
[2]
  inhibition: 99.5% (active)

## CCN(C(=O)Cn1ncc(Cl)c(Cl)c1=O)C1CCS(=O)(=O)C1 (stereo not drawn)
[1]
  inhibition: 6%
[2]
  inhibition: 12% (inactive)

## Cn1c(Cc2cccs2)nnc1SCC(=O)N1CCNC1=O
[1]
  inhibition: 2.5%
[2]
  inhibition: 15% (inactive)

## Oc1c(C(c2cccnc2)N2CCOCC2)ccc2cccnc12 (stereo not drawn)
[1]
  inhibition: 28.5%
[2]
  inhibition: 105% (active)

## N#Cc1ccccc1NC(=O)CN1CCNC(=O)C1
[1]
  inhibition: 5%
[2]
  inhibition: 6% (inactive)

## CCN(C(=O)CSc1nnc(-c2ccccc2)c(-c2ccccc2)n1)C1CCS(=O)(=O)C1 (stereo not drawn)
[1]
  inhibition: -2.5%
[2]
  inhibition: 6% (inactive)

## NS(=O)(=O)c1cc(C(=O)O)cs1
[1]
  inhibition: -4.5%
[2]
  inhibition: 3% (inactive)

## O=C(O)c1sc2sccc2c1Cl
[1]
  inhibition: -1.5%
[2]
  inhibition: 8.5% (inactive)

## CC1(C)C(=O)Nc2ccccc2N1C(=O)CSc1ncnc2ccccc12
[1]
  inhibition: 10.5%
[2]
  inhibition: 18.5% (inactive)

## O=C(OCC(=O)N1CCC(Cc2ccccc2)CC1)c1ccc(O)cc1
[1]
  inhibition: -7.5%
[2]
  inhibition: 2.5% (inactive)

## COc1ccc(C(=O)OCc2ccccc2F)c(OC)c1OC
[1]
  inhibition: 12.5%
[2]
  inhibition: 0% (inactive)

## CCN(CC)C(=S)SCc1ncc(-c2ccccc2)o1
[1]
  inhibition: 3.5%
[2]
  inhibition: 13% (inactive)

## Nc1nnc(-c2cccs2)c(=O)n1N
[1]
  inhibition: 70.5%
[2]
  inhibition: 20% (inactive)

## c1cc2n[nH]nc2cn1
[1]
  inhibition: -4%
[2]
  inhibition: 12% (inactive)

## O=C(CN1C(=O)c2ccccc2S1(=O)=O)N1N=C(c2ccc(Cl)cc2)CC1c1ccco1 (stereo not drawn)
[1]
  inhibition: 10.5%
[2]
  inhibition: 15% (inactive)

## CCN(CC)C(=S)SSC(=S)N(CC)CC
[1]
  inhibition: -13.5%
[2]
  inhibition: 96% (active)

## NC(=O)C1CCN(Cc2cc(=O)oc3cc(O)ccc23)CC1
[1]
  inhibition: -4.5%
[2]
  inhibition: 5.5% (inactive)

## NCCCOC1CCCCC1
[1]
  inhibition: 11%
[2]
  inhibition: 16.5% (inactive)

## O=C1CCC(C(=O)NC2CCCCCC2)=NN1
[1]
  inhibition: 11%
[2]
  inhibition: 18.5% (inactive)

## CCN(CC)S(=O)(=O)c1ccc2c(c1)CCCN2
[1]
  inhibition: -4%
[2]
  inhibition: 18% (inactive)

## CN1/C(=C\C=N\NC(N)=S)C(C)(C)c2ccccc21
[1]
  inhibition: 29%
[2]
  inhibition: 85% (active)

## Cc1sc2ncnc(N3CCc4ccccc43)c2c1C
[1]
  inhibition: 6%
[2]
  inhibition: 8.5% (inactive)

## CCCn1c(C)cc(/C=C(\C#N)C(=O)Oc2c(C)ccc(C)c2C)c1C
[1]
  inhibition: 2.5%
[2]
  inhibition: 17.5% (inactive)

## CN(C)S(=O)(=O)c1cccc(COC(=O)c2cn(-c3ccccc3)nc2-c2cccs2)c1
[1]
  inhibition: -2.5%
[2]
  inhibition: 8.5% (inactive)

## O=C(Nc1ccc(N2CCCCCC2)cc1)c1ccncc1
[1]
  inhibition: 26.5%
[2]
  inhibition: 62% (inactive)

## Cc1nc2ccc(NC(=O)C3CCCC3)cc2s1
[1]
  inhibition: 12.5%
[2]
  inhibition: 14% (inactive)

## COc1cccc(-n2c(SC3CCOC3=O)nc3ccccc3c2=O)c1 (stereo not drawn)
[1]
  inhibition: 13.5%
[2]
  inhibition: 14.5% (inactive)

## CCOc1ccccc1NC(=O)CSc1nc(O)cc(=O)n1C1CCCC1
[1]
  inhibition: 5.5%
[2]
  inhibition: 7.5% (inactive)

## Nc1ccc(S(=O)(=O)CCSS(=O)(=O)c2ccc(N)cc2)cc1
[1]
  inhibition: 0.5%
[2]
  inhibition: 88% (active)

## FC(F)(F)c1nc(NNC(=S)NCC2CCCO2)c2ccccc2n1 (stereo not drawn)
[1]
  inhibition: 25%
[2]
  inhibition: 100% (active)

## COc1cc(C(=O)CSc2cccc[n+]2[O-])cc(OC)c1OC
[1]
  inhibition: 6.5%
[2]
  inhibition: 87% (active)

## S=c1[nH]cc2ccccn12
[1]
  inhibition: 5.5%
[2]
  inhibition: 96.5% (active)

## Cn1c(N)c(C(=O)CSc2nc3sc4c(c3c(=O)n2Cc2ccco2)CCCC4)c(=O)[nH]c1=O
[1]
  inhibition: 5%
[2]
  inhibition: 12.5% (inactive)

## Cc1ccc(C(=O)OCC(=O)Nc2ccc(N(C)C)cc2)c(C)c1
[1]
  inhibition: -7.5%
[2]
  inhibition: 24.5% (inactive)

## COC(=O)c1ccc(C(c2c(O)ccc3ccccc23)N2CCOCC2)cc1 (stereo not drawn)
[1]
  inhibition: 11%
[2]
  inhibition: 18% (inactive)

## CCc1ccc(C2=Nn3c(nnc3-c3cccc(S(=O)(=O)N(CC)CC)c3)SC2)cc1
[1]
  inhibition: 3%
[2]
  inhibition: 21% (inactive)

## CN(C)C(CNC(=O)c1ccc2ncsc2c1)c1cccs1 (stereo not drawn)
[1]
  inhibition: 13%
[2]
  inhibition: 18% (inactive)

## N[C@@H](C(=O)N[C@@H]1C(=O)N2C(C(=O)O)=C(Cl)CS[C@H]12)c1ccccc1
[1]
  inhibition: 4.5%
[2]
  inhibition: 5% (inactive)

## Oc1cc2c(cc1C(c1ccc(C(F)(F)F)cc1)N1CCN(c3ccccc3)CC1)OCO2 (stereo not drawn)
[1]
  inhibition: 5%
[2]
  inhibition: 5.5% (inactive)

## Cc1cc(C(=O)OCC(=O)c2ccc(NC(=O)CC(C)C)cc2)no1
[1]
  inhibition: 14.5%
[2]
  inhibition: 13.5% (inactive)

## Cc1ccc(NC(=O)Nc2ccc3c(c2)C(=O)NC3=O)cc1
[1]
  inhibition: 14%
[2]
  inhibition: 9% (inactive)

## O=C(O)c1ccc(NNC(=S)NCC2CCCO2)cc1 (stereo not drawn)
[1]
  inhibition: -33%
[2]
  inhibition: -78.5% (inactive)

## Cc1c(C(=O)O)sc2nc(CSc3nnc(-c4ccc(F)cc4)n3C)[nH]c(=O)c12
[1]
  inhibition: 2.5%
[2]
  inhibition: 3% (inactive)

## Oc1c(C(c2ccccn2)N2CCN(c3ccc(F)cc3)CC2)cc(Cl)c2cccnc12 (stereo not drawn)
[1]
  inhibition: -13.5%
[2]
  inhibition: 0.5% (inactive)

## CC(Sc1ccccc1F)C(=O)Nc1ccc(S(N)(=O)=O)cc1 (stereo not drawn)
[1]
  inhibition: 1%
[2]
  inhibition: 9.5% (inactive)

## COc1ccc2c(CN3CC=C(c4ccccc4)CC3)cc(=O)oc2c1
[1]
  inhibition: 8%
[2]
  inhibition: 4.5% (inactive)

## CCCn1c(SCCCC(=O)c2cccs2)n[nH]c1=O
[1]
  inhibition: -0.5%
[2]
  inhibition: 5.5% (inactive)

## Cc1nn(-c2ccccc2)c2c1CC(C#N)(c1ccccn1)C1CCCN21 (stereo not drawn)
[1]
  inhibition: 3%
[2]
  inhibition: 10% (inactive)

## CN(C)S(=O)(=O)c1cccc(-c2nnc3n2N=C(c2cccs2)CS3)c1
[1]
  inhibition: -1%
[2]
  inhibition: 87.5% (active)

## COc1cccc(Nc2nnc(SCC(=O)c3cc(C)n(C)c3C)s2)c1
[1]
  inhibition: 9%
[2]
  inhibition: 20% (inactive)

## COC(=O)Cc1c(C(=O)OC)sc(N)c1C#N
[1]
  inhibition: 0.5%
[2]
  inhibition: 5.5% (inactive)

## COc1ccccc1C(=O)NC(=O)CSc1cccc[n+]1[O-]
[1]
  inhibition: 10%
[2]
  inhibition: 16.5% (inactive)

## O=C(COc1ccccc1C(=O)NCc1ccccc1)Nc1cccc2nsnc12
[1]
  inhibition: 0%
[2]
  inhibition: 12% (inactive)

## CCOC(=O)C1CCN(C(C)C(=O)Nc2ccc(C(C)C)cc2)CC1 (stereo not drawn)
[1]
  inhibition: 3%
[2]
  inhibition: 9.5% (inactive)

## c1coc(-c2nnc(-c3ccco3)nn2)c1
[1]
  inhibition: 34%
[2]
  inhibition: 0% (inactive)

## Cc1nnc(SC(C)C(N)=O)n1Cc1ccccc1 (stereo not drawn)
[1]
  inhibition: -2%
[2]
  inhibition: 9.5% (inactive)

## CC(=O)Nc1ccc(/C=N/N2C(=O)c3ccccc3C2=O)cc1
[1]
  inhibition: 14.5%
[2]
  inhibition: 13% (inactive)
